# Source: PubChem (several laboratories)
# Rows were chosen to be rich in hits. Some 9.6% of all compounds tested hit in one or more screens of this group.
# Autophagy HCS = alters autophagy in cells. MEF GFP-LC3 puncta imaging; test concentration mostly 10 µM. calls only at 10 µM (by protocol). 190,000 tested, 0.98% active;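 active = percentage of spot-positive cells more than 3 SD above its plate mean, without a fluorescence outlier flag or 80% toxicity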;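 also: spot-positive cell cutoff set from DMSO-treated cells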
# Insulin prom up = MIN6 insulin promoter up-regulation; MIN6 insulin promoter-GFP reporter, high-content imaging; stronger effect = higher value; AID 1625; z-score at 5 µM; 190,000 tested, 0.3% active;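 active = z-score above 3 at 5 µM with at least 500 cells counted in the well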
# HCT116 PTEN-null = PTEN-deleted cell growth suppression; HCT116 PTEN-null viability, CellTiter-Glo, 60 h; stronger effect = lower value; viability, % at 10 µM; 140,000 tested, 1.2% active; AID 827;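 active = viability at or below a set limit, 4 SD under the median of all tested compounds, cut at about 3.7% in these data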;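 also: PTEN knockout HCT116 line with beta catenin targeted HCT116 as companion control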
# INS promoter inh = TRM-6 insulin promoter activity inhibition; TRM-6 cells (human fetal islet line), insulin promoter-eGFP reporter, imaging; reporter expression induced with tamoxifen; inhibition, % at 2 µM; 130,000 tested, 0.9% active; AID 1273;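 active = inhibition above the mean plus 3 SD, with well images judged a real hit on visual review, cut at about 60% in these data, passing the limit was not always enough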
# HCT116 bCat-KO = beta-catenin-lacking colon tumor cell growth suppression. HCT116 beta-catenin knockout viability, CellTiter-Glo, 60 h; stronger effect = lower value. viability, % at 10 µM. 140,000 tested, 1.5% active. AID 818;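 active = viability at or under a set limit, the compound median less 4 SD, cut at about 6% in these data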;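 also: 0% = Hyamine 1622 control at 20 µM and 100% = untreated cell control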
# Lmaj promast = reduces viability of Leishmania major promastigotes; resazurin fluorescence viability; inhibition, % at 10 µM; 200,000 tested, 9% active; AID 1063; in the data active = inhibition above about 50%;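 also: promastigotes grown with compound for 44 hours at 28 °C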
# Numbers without * were called inactive; i = inactive; ? = inconclusive; . = not tested or not shown; + = active, no number.
SMILES,Autophagy HCS,Insulin prom up,HCT116 PTEN-null,INS promoter inh,HCT116 bCat-KO,Lmaj promast
C[N+](C)(C)CCN(Cc1ccc(Cl)cc1)c1ccccn1,i,.,74.5,2.8,86.6,-4.9
O=C1C(Nc2ccccc2)=C(N2CCCCC2)C(=O)c2ccccc21,i,-1.18,35.3,-13.8,29.1,97.1*
CC1CC(C)CN(CCC(=O)Nc2cccc(Cl)c2)C1 (stereo unspecified),i,-1.25,93.8,32.1,94.5,82.7*
CC(C)(C)NC(=O)c1ccncc1,i,0.08,110.5,-9.7,99.4,1.1
O=C(O)c1ccc(Nc2nc(-c3ccccc3)c3ccccc3n2)cc1,+,0.59,.,.,.,20.4
O=C(NCc1ccc2c(c1)OCO2)C1CCCN(C(=O)c2ccc(Cl)cc2)C1 (stereo unspecified),i,-0.37,87.4,-23.3,95.3,0.9
Fc1cccc(Cl)c1Cn1nnc2c(NCc3ccccn3)ncnc21,i,-0.58,90.2,-38.7,84.0,3.6
CC[n+]1c(/C=C(\C)Nc2ccccc2)sc2ccccc21,i,-2.13,34.5,-8.1,38.0,98.8*
O=C(CC1SC2=NCCN2C1=O)Nc1ccc(Cl)cc1 (stereo unspecified),+,-0.88,94.4,76.9*,88.4,4.0
CC(=O)Nc1nc(SCC(=O)NCc2ccc(F)cc2)[nH]c(=O)c1NC(=O)c1cccs1,+,-0.19,.,.,.,-9.3
CCOC(=O)[C@H](CCc1ccccc1)N[C@@H](C)C(=O)N1CCC[C@H]1C(=O)O,i,.,98.3,66.7*,89.0,-9.7
CCc1ccc(-c2cc(C(F)(F)F)n3nc(C(=O)Nc4c(C)nn(Cc5ccc(F)cc5)c4C)cc3n2)s1,i,.,59.4,-22.9,71.6,64.2*
CCCCCCCCNC(=O)c1cccnc1SCC(=O)Nc1ccc(OC)cc1OC,i,0.32,8.9,0.0,61.5,85.9*
Cc1ccc(C(=O)N/C(=C/c2ccc(-c3cc(C(F)(F)F)ccc3Cl)o2)C(=O)NCc2cccnc2)cc1,i,-1.09,60.8,.,62.8,29.6
Cc1nn(C)cc1CN1CCC(CO)(CCOc2ccccc2)CC1,i,0.2,.,.,.,74.5*
CCOC(=O)C1=C(c2ccccc2)NC(SCC(=O)Nc2ccc(C)cc2)=C(C#N)C1c1ccco1 (stereo unspecified),i,-1.42,53.3,31.2,62.9,2.5
CC(=O)N1CCC(N2CCN(c3ccccc3F)CC2)CC1,i,-0.18,95.8,.,93.6,10.3
Cc1ccc(N(C(=O)c2cnccn2)C(C(=O)NC2CCCCC2)c2ccc(O)cc2)cc1 (stereo unspecified),i,.,.,.,.,-5.8
Cc1c(Br)c([N+](=O)[O-])nn1CC(=O)NCc1ccccc1,i,-0.52,.,.,.,2.8
O=C(CCCOc1ccc(Cl)cc1Cl)N/N=C/c1cccc([N+](=O)[O-])c1,i,0.52,28.7,-66.7,43.0,0.5
Cc1ccc(C)c(N=Nc2nc3ccccc3n2C)c1,i,-1.53,70.5,9.7,67.7,82.5*
O=C(CCSc1ccccc1)Nc1nccs1,i,0.14,88.5,44.4,90.1,-1.2
COc1ccc(-c2cc(C(=O)Nc3cc(C)nn3-c3ccccc3)no2)cc1OC,i,-0.53,.,.,.,-0.1
CCCN(CCC)S(=O)(=O)c1ccc(NC(=O)Cc2cccs2)cc1,i,0.16,100.8,-63.3,93.8,36.9
Cn1cnc([N+](=O)[O-])c1S(=O)(=O)c1cccc(Cl)c1,i,0.19,0.9*,30.8,1.2*,64.8*
SMILES,Autophagy HCS,Insulin prom up,HCT116 PTEN-null,INS promoter inh,HCT116 bCat-KO,Lmaj promast
CCOC(=O)C1=NN(C(=O)COc2ccccc2)C(O)(c2ccc(Cl)cc2)C1 (stereo unspecified),i,0.28,.,.,.,-8.2
O=S(=O)(NCC(c1cccnc1)N1CCOCC1)c1cccs1 (stereo unspecified),i,0.15,90.1,-20.0,81.2,-6.9
Cc1ccc(C(=O)OCCc2sc[n+](Cc3ccccc3)c2C)cc1,i,-1.35,85.6,.,90.3,3.5
Cc1cc(C(C)(C)C)ccc1OCCn1ccnc1,i,0.37,79.7,21.9,84.4,61.8*
CCOC(=O)C1(C)C=C(Nc2ccc(OCC)cc2)C(=O)N1c1ccccc1 (stereo unspecified),i,-0.89,96.9,.,101.0,3.7
CCOC(=O)CSc1nnc(CNC(=O)c2ccc(S(=O)(=O)N3CCCC3)cc2)n1C,i,.,94.7,90.0*,94.6,-4.8
Cn1c(SC(C(=O)Nc2ccc(F)cc2)c2ccccc2)nc2ccccc21 (stereo unspecified),i,.,58.8,.,66.3,8.4
O=C(/C=C/c1ccco1)Nc1nc(-c2ccccn2)cs1,i,1.01,.,.,.,99.8*
COc1cc(CNC2CCCC2)c(Br)cc1OC1CCCC1,i,.,.,-40.0,.,36.9
COc1ccc(CCNC(=O)CSc2nnc(-c3ccc(F)cc3)c3ccccc23)cc1OC,i,-0.08,94.4,-24.0,84.7,65.2*
CCOC(=O)c1nn(-c2cccc(Cl)c2)c(C)c1C(C)=O,i,0.2,99.1,91.5*,94.9,0.7
COc1ccc(-c2csc3nc(C(C)C)oc(=O)c23)cc1OC,i,0.28,.,.,.,7.2
Cc1ccc2cc3c(N)c(C(=O)N4CCOCC4)sc3nc2c1,i,-0.21,102.0,0.0,83.1,-9.5
CC(C)Oc1ccc(OCCNC2CCCC2)cc1,i,0.34,94.3,14.3,93.8,78.8*
COc1cc(CN2CCN(c3cccc(C)c3C)CC2)cc(Br)c1O,i,0.74,98.2,-26.9,94.4,95.4*
Cc1nc(NCCN2CCOCC2)c2oc3ccccc3c2n1,i,-0.71,88.8,57.1,96.1,35.9
CC(=O)Nc1ccc(/C(C)=N/Nc2nc(Nc3cccc4ccccc34)nc(N3CCOCC3)n2)cc1,i,-0.78,30.6,-42.9,36.2,57.9*
COC(=O)N/N=C/c1cc(Br)ccc1O,i,0.3,.,.,.,-3.3
CC(C)(C)NC(=O)/C(=C\c1ccco1)NC(=O)c1cccs1,i,0.2,98.8,-37.0,91.9,0.3
O=C(N/N=C/c1cc(Cl)ccc1O)C(=O)Nc1ccccc1OC(F)(F)C(F)F,i,?,8.9,-34.5,13.6,99.2*
Brc1ccc(C2=Nn3c(Cn4nnc5ccccc54)nnc3SC2)cc1,.,0.88,.,.,.,.
CCn1c(Cc2ccccc2)nnc1SCC(=O)NC1CC1,i,.,103.1,13.3,98.0,-2.6
Cc1cccc(NC(=O)CCN2CC(C)OC(C)C2)c1 (stereo unspecified),i,.,100.6,-45.5,103.5,89.4*
CCC(=O)Nc1cccc(-c2nc3ccccc3o2)c1,i,-0.09,87.4,-300.0,99.7,8.7
Cc1cc(C)nc(NS(=O)(=O)c2ccc(N/C=C/C(=O)c3ccc(Cl)cc3)cc2)n1,i,0,65.0,?,64.3,57.5*
O=C(Cn1cnc2c(oc3ccccc32)c1=O)NCc1ccco1,i,1.22,83.1,81.8*,83.2,-1.6
C=CCN(CC=C)C(=O)Cn1cnc([N+](=O)[O-])n1,i,-0.24,103.2,-13.8,99.0,20.8
COc1ccc(C(=O)C2CCCN(C/C=C/c3ccccc3OC)C2)c(OC)c1 (stereo unspecified),i,0.3,.,.,.,50.1*
